Experimental data: PubChem BioAssay (NCATS)
Results filed as inconclusive are left out. Values without a mark were called inactive. The source made the active and inactive calls. Calls follow the shape of the dose curve; as a rule, active = well fitted inhibition curve with a large enough effect; inconclusive = small, poorly fitted or top-dose-only effect; inactive = flat fitted curve, though single readings scatter.

tested on: NIH3T3; assay: Cytotoxic Profiling of Annotated Libraries Using Quantitative High-Throughput Screening (AID 1296008); conditions: Five cell lines viability, CellTiter-Glo ATP luminescence, 48-72 h; max response: stronger effect = lower value; also: nearly all actives have a fitted effect of over 60% in size
In short: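 Cytotoxicity was measured as CellTiter-Glo ATP luminescence, read after 10 min at room temperature. Compound treatment of the cells lasted 48 or 72 hr at 37 degrees Celsius in a qHTS format.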
% is scaled to controls: 0 for no effect and ±100 for the full control effect; potency is read from the fitted curve at half-maximal effect.

| SMILES | max response | Potency |
| --- | --- | --- |
| [N-]=[N+]=N[C@]1(CO)O[C@@H](n2ccc(=O)[nH]c2=O)[C@@H](O)[C@@H]1O | -4.26% |  |
| CC[C@@](C)(Nc1ccnc(-c2c[nH]c3ncccc23)n1)C(=O)NCC(F)(F)F |  | 14.6 µM (active) |
| O=C1N=C(N2CCOCC2)CN1c1ccc(Cl)cc1 | -0.0852% |  |
| CCC(CC)C(=O)Nc1sc2c(c1C#N)CCC(C(C)(C)CC)C2 (centres undefined) | 3.55% |  |
| O=C1NC(Cc2ccccc2)C(=O)N2CCCC12 (centres undefined) | -0.863% |  |
| CC[C@@H](N)CNc1ccnc(-c2cc(-c3cnn(C)c3)ccc2O)n1 |  | 14.6 µM (active) |
| COC(=O)CC(O)C1OC(c2ccccc2)C(O)C1O (centres undefined) | -5.26% |  |
| CC1=CC(=O)CC(C)(C)[C@@]1(O)CC[C@@H](C)O[C@@H]1O[C@H](CO)[C@@H](O)[C@H](O)[C@H]1O | 0.984% |  |
| C[C@@H]1O[C@@H](O[C@H]2[C@H](O[C@H]3[C@H](O)[C@@H](C(=O)O)O[C@@H](O[C@H]4CC[C@@]5(C)C(CC[C@]6(C)C5CC[C@]57OC[C@@]8(CCC(C)(C)CC85)[C@H](O)C[C@]76C)C4(C)C)[C@@H]3O[C@@H]3O[C@H](CO)[C@@H](O[C@@H]4OC[C@@H](O)[C@H](O)[C@H]4O)[C@H](O)[C@H]3O)O[C@H](CO)[C@H](O)[C@@H]2O)[C@H](O)[C@H](O)[C@H]1O (some centres undefined) | 2.61% |  |
| C/C(=C\CCC1(C)C2CCC(C2)C1(C)O)C(=O)O (centres undefined) | 3.29% |  |
| CC[C@H]1OC(=O)[C@H](C)[C@@H](O[C@H]2C[C@@](C)(OC)[C@@H](O)[C@H](C)O2)[C@H](C)[C@@H](O[C@@H]2O[C@H](C)C[C@H](N(C)C)[C@H]2O)[C@](C)(O)C[C@@H](C)C(=O)[C@H](C)[C@H]2OC(=O)O[C@@]21C | 3.61% |  |
| O=[N+]([O-])c1cccc2[nH]c(CNc3nc(N4CCOCC4)nc4c3ncn4-c3ccsc3)nc12 |  | 0.259 µM (active) |
| O=C(Nc1ccccc1-c1cn2c(CN3CCNCC3)csc2n1)c1ccc2ccccc2n1 | 4.15% |  |
| C=C[C@H]1[C@H](O[C@@H]2O[C@H](CO)[C@@H](O)[C@H](O)[C@H]2O)OC=C(C(=O)OC)[C@H]1C/C=C(/C=O)[C@@H]1C(C(=O)OC)=CO[C@@H](O[C@@H]2O[C@H](CO)[C@@H](O)[C@H](O)[C@H]2O)[C@@H]1C=C | 4.13% |  |
| C/C(=C\C=C\C(C)C1CCC2(C)C3CCC4C(C)(C)C(=O)CCC45CC35CCC12C)C(=O)O (centres undefined) | -13.8% |  |
| CCCCC1CCN(CCCC(=O)c2ccccc2C)CC1 | -22.9% |  |
| CC(C)S(=O)(=O)NC[C@H](C)c1ccc(NC(=O)c2cc(F)cc(F)c2)cc1 | 3.47% |  |
| C/C=C1\[C@H](O[C@@H]2O[C@H](CO)[C@@H](O)[C@H](O)[C@H]2O)OC=C(C(=O)OC)[C@H]1CC(=O)O | -1.8% |  |
| CC(=O)c1ccc2c(c1)C(O)C(C(C)(C)O)O2 (centres undefined) | -18% |  |
| COc1cc(N2CCC(N3CCN(C)CC3)CC2)ccc1Nc1ncc(Cl)c(-c2c[nH]c3ccccc23)n1 |  | 1.46 µM (active) |

| SMILES | max response | Potency |
| --- | --- | --- |
| CC(=O)OC1C(=O)C2(C)C(O)CC3OCC3(OC(C)=O)C2C(OC(=O)c2ccccc2)C2(O)CC(OC(=O)C(O)C(NC(=O)c3ccccc3)c3ccccc3)C(C)=C1C2(C)C (centres undefined) |  | 0.092 µM (active) |
| CC1(C)CC[C@]2(C(=O)O[C@@H]3O[C@H](CO)[C@@H](O)[C@H](O)[C@H]3O)CC[C@]3(C)C(=CCC4[C@@]5(C)C[C@@H](O)[C@H](O)[C@](C)(C(=O)O)C5CC[C@]43C)C2C1O (some centres undefined) | -9.14% |  |
| C=C1C[C@]23C[C@H]1CC[C@H]2[C@@]1(C)CCC[C@@]2(C)C(=O)O[C@@H]([C@@H]3O)[C@@H]12 | -6.16% |  |
| O=C(O)c1ccc(CN2CCC(CN[C@@H]3C[C@H]3c3ccccc3)CC2)cc1 | -26% |  |
| COc1ccc(CC2NCCc3c2[nH]c2ccc(C)cc32)cc1OC (centres undefined) | -1.6% |  |
| CC(=O)OC1C(O)C2C(C)C3=CC(=O)OC3(O)CC2C2(C)CCCC(C)(CO)C12 (centres undefined) | 0.673% |  |
| C[C@@H]1N[C@H]2N(C1=O)c1ccccc1[C@@]2(O)C[C@@H]1C(=O)N[C@@H](C)c2nc3ccccc3c(=O)n21 | -0.438% |  |
| O=S(=O)(NCC1CC1)c1ccc(Nc2nccc(N3CCCc4cc(O)ccc43)n2)cc1 |  | 5.8 µM (active) |
| COc1ccccc1Oc1ccc(N(Cc2cccnc2)S(=O)(=O)CC(F)(F)F)cc1 | -1.58% |  |
| CO[C@H]1C[C@@H]2CC[C@@H](C)[C@@](O)(O2)C(=O)C(=O)N2CCCC[C@H]2C(=O)O[C@H]([C@H](C)C[C@H]2CC[C@@H](OP(C)(C)=O)[C@H](OC)C2)CC(=O)[C@H](C)/C=C(\C)[C@@H](O)[C@@H](OC)C(=O)[C@H](C)C[C@H](C)/C=C/C=C/C=C/1C | -2.54% |  |
| CC(C)CC(=O)OC1OC=C(CO[C@@H]2O[C@H](CO)[C@@H](O)[C@H](O)[C@H]2O)C2CC(O)C(O)(CO)C12 (some centres undefined) | -2.63% |  |
| C[C@@H]1CC[C@]2(C(=O)OC3OC(CO)C(O)C(O)C3O)CC[C@]3(C)C(=CCC4[C@@]5(C)CC[C@H](O)[C@](C)(C(=O)O)C5CC[C@]43C)C2[C@]1(C)O (some centres undefined) | -0.137% |  |
| C[C@H](Oc1ccc(S(C)(=O)=O)cc1C(=O)N1CCN(c2ncc(C(F)(F)F)cc2F)CC1)C(F)(F)F | -19.7% |  |
| CC1(c2nc3c(C(N)=O)cccc3[nH]2)CCCN1 (centres undefined) | -5.13% |  |
| COc1cc(N2CCOCC2)ccc1Nc1ncc(Cl)c(Nc2ccccc2NS(C)(=O)=O)n1 |  | 6.51 µM (active) |
| CC/C=C\CCO[C@@H]1O[C@H](CO)[C@@H](O)[C@H](O)[C@H]1O | -7.98% |  |
| CC1=CC2/C=C(\C)CC[C@@H](O)[C@@H](O)[C@@H]3O[C@@H]3C(=O)[C@]23C(=O)N[C@@H](CC(C)C)[C@@H]3[C@@H]1C (some centres undefined) | 1.23% |  |
| C[C@@H]1COCCN1c1cc(C2(S(C)(=O)=O)CC2)nc(-c2cccc3[nH]ccc23)n1 |  | 2.06 µM (active) |
| CC1(C)CCCC2(C)C=C(C(=O)O)C(O)CC12 (centres undefined) | 1.16% |  |
